Assay results: PubChem BioAssay AID686979 (National Center for Advancing Translational Sciences (NCATS), 2013)
Screen size: about 420,000 compounds; about 50,000 (12%) were called active. Entries that show only a call come without a potency. Not shown: some 26% with an inconclusive outcome. The sample holds actives, similar compounds and a random draw of the others, so the mix is not that of the screen. The call rests on the fitted dose curve; in most records, active means well fitted inhibition curve with a large enough effect; inconclusive means small, poorly fitted or top-dose-only effect; inactive means flat fitted curve, though single readings scatter.

Assay: qHTS for Inhibitors of human tyrosyl-DNA phosphodiesterase 1 (TDP1): qHTS in cells in presence of CPT; further: nearly all actives have a fitted effect of over 55% in size
Conditions: chicken DT40 Tdp1-/-;hTDP1 cells + 20 nM CPT, ATP luminescence, 48 h; series mostly up to 46.2 µM
Summary of the method: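 Cell growth measured by CellTiter-Glo luminescence after a minimum 48 h, 37 C compound exposure with 20 nM CPT in Tdp1-knockout DT40 cells stably expressing hTDP1, seeded 400/well; qHTS titration format.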
Potency means the concentration at half of the fitted maximal effect.

Row | Structure (SMILES) | Potency
1 | CCOC(=O)c1cc2c(=O)n3ccccc3nc2n(CCCOC)c1=NC(=O)C(C)Oc1ccccc1 (configuration not stated) | inactive
2 | CCc1ccc(-c2nn(-c3ccccc3)cc2CSC(=N)N)cc1 | 16.4 µM (active)
3 | Cc1ccc2nsnc2c1S(=O)(=O)N1CCCC1C(=O)O (configuration not stated) | inactive
4 | CCc1cc(=O)oc2c(C)c(OCC(=O)N3CC[C@@]4(O)CCCC[C@H]4C3)ccc12 | inactive
5 | CN(C)CCOc1cccc(Br)c1 | inactive
6 | CC1(C)CN(CCc2ccccc2)C(=O)[C@H]1CC(=O)Nc1ccc(Br)cc1 | inactive
7 | CCOc1ccc(CN2CCN(Cc3c[nH]c4ccccc34)CC2)cc1 | 3.66 µM (active)
8 | CCCCOc1ccc(C(=O)Nc2cccc(-c3nc4ccccc4o3)c2C)cc1 | inactive
9 | COc1ccccc1CNc1nc2ccc(Cl)cc2n2cnnc12 | inactive
10 | CC(NCCc1ccc(S(N)(=O)=O)cc1)C(=O)NCc1ccccc1 (configuration not stated) | inactive
11 | COc1ccc(NC(=O)CSc2nc(SC)ns2)c(OC)c1 | inactive
12 | COc1ccc(F)cc1S(=O)(=O)NCC(c1ccc2c(c1)OCO2)N1CCN(C)CC1 (configuration not stated) | inactive
13 | COc1cc(NC(=O)CN(C)S(=O)(=O)c2ccc3nc(C)sc3c2)cc(OC)c1 | inactive
14 | O=C(NC1CC(=O)N(c2ccc(F)cc2)C1)c1cccs1 (configuration not stated) | inactive
15 | CCOc1ccc(S(=O)(=O)Nc2nc3cc(OC)ccc3s2)cc1 | inactive
16 | CCNC(=O)C1(C)CCCN(C(=O)c2c(C)noc2C)C1 (configuration not stated) | inactive
17 | NNc1nnc(NN)c2ccccc12 | inactive
18 | COc1cccc(C(=O)CC(=O)C(=O)Nc2ccc([N+](=O)[O-])cc2C)c1 | 23.1 µM (active)
19 | O=C(Nc1ccnn1C1CCN(Cc2cccc(OCCO)c2)CC1)C1CCCC1 | inactive
20 | O=C(CCC(=O)N/N=C/c1ccc(Br)o1)N/N=C/c1ccc(Br)o1 | inactive
21 | O=C(NCCc1ccccc1)Oc1ccc(Cl)cc1 | inactive
22 | CCc1nn(-c2cc(Oc3cccc4ccccc34)nc(-c3ccccc3)n2)c(N)c1C#N | 10.3 µM (active)
23 | CC(C)CCN1CCN=C1N(C)C | inactive
24 | CC[C@]1(C(=O)OC)[C@H]2C(=O)N(C)C(=O)[C@H]2[C@H]2CN(C)C(=NCc3ccccc3)N21 | inactive
25 | C=CCn1cc(Cl)cc(C(=O)Nc2ccccc2)c1=O | inactive
26 | O=C(Nc1nc(-c2cccnc2)cs1)c1ccccc1F | inactive
27 | CC1(c2ccc(Cl)cc2Cl)NC(=O)N(CC(=O)Nc2cccnc2Cl)C1=O (configuration not stated) | inactive
